# According to PubChem BioAssay (Tox21):
# Records with an inconclusive call do not appear. A number with no mark means an inactive call. Unless noted, calls follow the shape of the dose curve; as a rule, active = well fitted cell-killing curve with a large enough effect in the repeat runs; inconclusive = weak or mixed curves; inactive = no such curve, though single readings can be large or run the other way.
# Test system: not listed separately
# Test: qHTS assay to identify small molecule agonists of the peroxisome proliferator-activated receptor delta (PPARd) signaling pathway - cell viability counter screen (AID 743211); also: nearly all actives have a fitted effect of over 55% in size
# Conditions: PPARd-bla HEK293H viability, CellTiter-Glo luminescence, 17 h; series mostly up to 62.6 µM; activity change, negative = cytotoxicity: at the top concentration
# How it was run: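 Tox21 library compounds, delivered in DMSO, were incubated 17 h with PPARd-bla HEK293H cells; cytotoxicity was taken from CellTiter-Glo luminescence read 30 min after reagent addition.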
# % is scaled to controls: 0 for no effect and ±100 for the full control effect.
row,SMILES,"activity change, negative = cytotoxicity [%]"
1,c1ccccc1,3.02
2,CCCCCN(CCCOC)C(=O)C(CCC(=O)O)NC(=O)c1ccc(Cl)c(Cl)c1 (stereo not drawn),0.0216
3,CCN(CC)C(=O)C1CN2CCc3cc(OC)c(OC)cc3C2CC1OC(C)=O (stereo not drawn),0.691
4,O=C(CN1CCN(Cc2ccc3c(c2)OCO3)CC1)N1c2ccccc2Sc2ccccc21,-19.1
5,CC(CC(=O)O)CC(C)(C)C (stereo not drawn),-2.12
6,c1ccc(CNc2ncnc3nc[nH]c23)cc1,-8.77
7,CCC(CO)CO,4.67
8,CC(=O)OC(C)(C)Cc1ccccc1,9.56
9,C=CCOc1cc(Cl)ccc1C(=O)NCCN(CC)CC,-0.12
10,CCOC(=O)CC#N,6.65
11,CC(=O)OCCCc1ccccc1,5.04
12,CC(C)C(=O)Nc1cccc(C(F)(F)F)c1,0.0939
13,Cc1cccc(NC(=S)N(C)C)c1,-5.3
14,CCC(C)(CCC(C)C)C(=O)[O-].CCC(C)(CCC(C)C)C(=O)[O-].[Zn+2] (stereo not drawn),2.62
15,CC(C)COC(=O)/C=C/c1ccccc1,4.67
16,Nc1ccc(C(=O)OCC(O)CO)cc1 (stereo not drawn),-3.66
17,O=S(=O)(O)c1cc(O)ccc1O,15
18,O=C(O)c1ccc(OCCN2CCCCC2)cc1,0.85

row,SMILES,"activity change, negative = cytotoxicity [%]"
1,O=C(O)/C=C/c1ccccc1,-18.9
2,CCCCCCCCCCCCCCCCCCN(C)C,-7.42
3,Cc1ccc(C(=O)C(=O)O)cc1C,4.91
4,CNC(=O)C(c1ccccc1)c1ccccc1,-11.5
5,CCCCC(CC)CNC(=O)CC(C)OC(=O)CCC(=O)O (stereo not drawn),-0.697
6,CC(=O)OC[C@H]1O[C@@H](OC(C)=O)[C@H](OC(C)=O)[C@@H]1OC(C)=O,7.95
7,N#CCCOCCOCCC#N,6.02
8,CC(C)CCC(=O)CCC(C)C,0.964
9,Nc1nc(=O)n([C@@H]2O[C@H](CO)[C@@H](O)[C@@H]2F)cc1I,7.38
10,CCOC(=O)C(=O)c1csc(NC=O)n1,3.53
11,CC(C)=CC(C)(C)C,2.68
12,O=C1OC(=O)c2cc(Oc3ccc4c(c3)C(=O)OC4=O)ccc21,1.89
13,CC(=O)N1CCN(c2ccc(O)cc2)CC1,5.73
14,COc1ccc(OC)c(NC(=O)CC(C)=O)c1,-0.845
15,CO/N=C(/C(=O)N[C@@H]1C(=O)N2C(C(=O)O)=C(Cn3nnc(C)n3)CS[C@H]12)c1csc(N)n1,3.65
16,COc1cc([N+](=O)[O-])ccc1N,0.987
17,C/C=C(\C)C(=O)OCC/C=C\CC,8.31

# Molecular target: Peroxisome proliferator-activated receptor delta (Homo sapiens) (UniProt Q03181)
# Sequence (Q03181 whole entry, looked up): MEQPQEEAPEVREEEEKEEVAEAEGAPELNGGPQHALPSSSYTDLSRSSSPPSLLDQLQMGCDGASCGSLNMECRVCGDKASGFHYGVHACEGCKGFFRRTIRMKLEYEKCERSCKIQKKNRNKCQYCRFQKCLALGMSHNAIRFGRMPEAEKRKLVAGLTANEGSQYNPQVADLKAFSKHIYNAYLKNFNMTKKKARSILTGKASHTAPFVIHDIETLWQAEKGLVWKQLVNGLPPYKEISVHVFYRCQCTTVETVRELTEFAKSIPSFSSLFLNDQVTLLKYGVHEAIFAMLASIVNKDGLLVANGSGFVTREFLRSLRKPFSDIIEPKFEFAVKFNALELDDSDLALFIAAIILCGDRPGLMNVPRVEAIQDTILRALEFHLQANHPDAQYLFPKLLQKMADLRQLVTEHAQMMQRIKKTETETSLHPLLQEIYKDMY
# Test: qHTS assay to identify small molecule agonists of the peroxisome proliferator-activated receptor delta (PPARd) signaling pathway (AID 743212; calls by dose curve)
# Conditions: HEK293H PPARd-UAS-bla, beta-lactamase FRET ratio, 17 h; series mostly up to 62.6 µM; activation: at the top concentration
# How it was run: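 HEK293H UAS-bla reporter cells, human PPARd system; compounds delivered in DMSO after 5 h plating, then at 37 C. Beta-lactamase FRET read, 2 h RT substrate step.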
row,SMILES,activation [%]
1,CCCCCN(CCCOC)C(=O)C(CCC(=O)O)NC(=O)c1ccc(Cl)c(Cl)c1 (stereo not drawn),-1.79
2,CCN(CC)C(=O)C1CN2CCc3cc(OC)c(OC)cc3C2CC1OC(C)=O (stereo not drawn),3.97
3,CC(=O)N(CC(O)CO)c1c(I)c(C(=O)NCC(O)CO)c(I)c(C(=O)NCC(O)CO)c1I (stereo not drawn),-1.59
4,CCC(CO)CO,-0.278
5,CC(=O)OC(C)(C)Cc1ccccc1,-0.499
6,Cc1nc2n(c(=O)c1CCN1CCC(C(=O)c3ccc(F)cc3)CC1)CCS2,-3.8
7,CCOC(=O)CC#N,0
8,Cc1cccc(NC(=S)N(C)C)c1,-0.288
9,CC(C)COC(=O)/C=C/c1ccccc1,-3
10,O=C(O)c1ccc(OCCN2CCCCC2)cc1,-3.53
11,O=C(O)/C=C/c1ccccc1,3.03
12,CCCCCCCCCCCCCCCCCCN(C)C,1.55
13,Cc1ccc(C(=O)C(=O)O)cc1C,-0.139
14,CNC(=O)C(c1ccccc1)c1ccccc1,7.17
15,CCCCC(CC)CNC(=O)CC(C)OC(=O)CCC(=O)O (stereo not drawn),-1.11
16,N#CCCOCCOCCC#N,0.653
17,Nc1nc(=O)n([C@@H]2O[C@H](CO)[C@@H](O)[C@@H]2F)cc1I,-0.486
18,CCOC(=O)C(=O)c1csc(NC=O)n1,1.25
19,COc1ccc(OC)c(NC(=O)CC(C)=O)c1,-4.94
20,COc1cc([N+](=O)[O-])ccc1N,7.68
21,C/C=C(\C)C(=O)OCC/C=C\CC,3.52

# Test system: not listed separately
# Test: qHTS assay to identify small molecule antagonists of the peroxisome proliferator-activated receptor delta (PPARd) signaling pathway - cell viability counter screen (AID 743213); also: nearly all actives have a fitted effect of over 50% in size
# Conditions: PPARd-bla HEK293H viability, CellTiter-Glo luminescence, 17 h; series mostly up to 62 µM; viability change, negative = cytotoxic: at the top concentration
# How it was run: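 HEK293H PPARd UAS-bla cells, 5 h pre-incubation, compound + L165041 300 nM final, 17 h 37 C; B/G FRET substrate 2 h RT; then CellTiter-Glo 30 min RT, luminescence.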
row,SMILES,"viability change, negative = cytotoxic [%]"
1,c1ccccc1,-2.1
2,CCCCCN(CCCOC)C(=O)C(CCC(=O)O)NC(=O)c1ccc(Cl)c(Cl)c1 (stereo not drawn),-1.73
3,CCN(CC)C(=O)C1CN2CCc3cc(OC)c(OC)cc3C2CC1OC(C)=O (stereo not drawn),-14.6
4,O=C(CN1CCN(Cc2ccc3c(c2)OCO3)CC1)N1c2ccccc2Sc2ccccc21,-18.5
5,CC(CC(=O)O)CC(C)(C)C (stereo not drawn),-13.5
6,c1ccc(CNc2ncnc3nc[nH]c23)cc1,-9.19
7,CCC(CO)CO,15.1
8,CC(=O)OC(C)(C)Cc1ccccc1,7
9,Cc1nc2n(c(=O)c1CCN1CCC(C(=O)c3ccc(F)cc3)CC1)CCS2,-15.7
10,CC(=O)OCCCc1ccccc1,-12.7
11,CC(C)C(=O)Nc1cccc(C(F)(F)F)c1,0.325
12,Cc1cccc(NC(=S)N(C)C)c1,9.84
13,Nc1ccc(C(=O)OCC(O)CO)cc1 (stereo not drawn),-6.89
14,O=C(O)c1ccc(OCCN2CCCCC2)cc1,23.8
15,O=C(O)/C=C/c1ccccc1,-3.84
16,CCCCCCCCCCCCCCCCCCN(C)C,4.13
17,C[Si]1(C)N[Si](C)(C)N[Si](C)(C)N1,-32.8
18,Cc1ccc(C(=O)C(=O)O)cc1C,-1.63
19,CCCCC(CC)CNC(=O)CC(C)OC(=O)CCC(=O)O (stereo not drawn),1.28
20,N#CCCOCCOCCC#N,6.9
21,Nc1nc(=O)n([C@@H]2O[C@H](CO)[C@@H](O)[C@@H]2F)cc1I,1.74
22,CCOC(=O)C(=O)c1csc(NC=O)n1,13.8
23,CC(C)=CC(C)(C)C,5.35
24,CC(=O)N1CCN(c2ccc(O)cc2)CC1,29.2
25,COc1ccc(OC)c(NC(=O)CC(C)=O)c1,2.56
26,CO/N=C(/C(=O)N[C@@H]1C(=O)N2C(C(=O)O)=C(Cn3nnc(C)n3)CS[C@H]12)c1csc(N)n1,4.16
27,C/C=C(\C)C(=O)OCC/C=C\CC,0.605
